Shown are actives, neighbours in structure and some others; about 6.7% of the full set was active somewhere.
Pf Dd2 inh – P. falciparum Dd2 growth inhibition | activity change, % at 10 µM | AID 1159554 | SYBR Green, 72 h; active compounds read low | 94,000 compounds, 2.3% hits; in the data active = activity change below about -80%
Tcruzi prolif – blocks T. cruzi growth in NIH3T3 culture; 77,000 compounds, 5.9% hits; AID 624255; inhibition, % at 8.34 µM; T. cruzi beta-gal in NIH3T3, GalScreen luminescence, 90 h;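 active = mean inhibition above about 93%, with at least 55% of replicates each passing it, limit read from the data, passing the limit was not always enough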
C diff HTS – inhibitors of Clostridium difficile growth; Clostridium difficile clinical isolate growth, OD600, 24 h; active compounds read low; growth activity, negative = inhibition, % at 16 µg/mL (by protocol); 86,000 compounds, 0.25% hits;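 active = mean growth activity at or below -80% and every replicate also at or below -80%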;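 note: 0% = DMSO wells and -100% = levofloxacin 16 µg/mL wells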
* hit, by the source's call; ! = not confirmed by another sample.

How did CO[C@@H]1CN(C)C(=O)c2cc(NS(=O)(=O)CC(F)(F)F)ccc2OC[C@@H](C)N(Cc2nccs2)C[C@@H]1C do in these assays?
Pf Dd2 inh: 0; Tcruzi prolif: 9

How did C[C@@H]1CN([C@H](C)CO)S(=O)(=O)c2ccc(C#Cc3ccc(F)cc3)cc2O[C@@H]1CN(C)C(=O)NC1CCCCC1 do in these assays?
Pf Dd2 inh: -3; Tcruzi prolif: 78; C diff HTS: 3

Results for CN(C)C(=O)c1cccc(-c2cccc(-c3nc(C(=O)NC4CCCCC4)cc4c3[C@@H](CCO)N([S@](=O)C(C)(C)C)C4)c2)c1 ?
Pf Dd2 inh: -87*; Tcruzi prolif: 59

What do the screens show for `C[C@@H]1CN([C@@H](C)CO)S(=O)(=O)c2ccc(-c3ccncc3)cc2O[C@@H]1CN(C)Cc1ccccn1`?
Pf Dd2 inh: -5; Tcruzi prolif: 86; C diff HTS: -3

How did O=C(c1cccnc1)N1CC(=O)N2[C@H](C1)[C@@H](c1ccc(-c3cccnc3)cc1)[C@@H]2CO do in these assays?
Pf Dd2 inh: -87*; C diff HTS: -6

How did COc1ccc(S(=O)(=O)N(C)C[C@@H]2OCCCC[C@@H](C)Oc3ccc(NC(=O)Nc4ccc(F)cc4)cc3C(=O)N([C@H](C)CO)C[C@@H]2C)cc1 do in these assays?
Pf Dd2 inh: -80; Tcruzi prolif: 52; C diff HTS: 8

Results for O=C(Nc1ccc(Cl)c(Cl)c1)N[C@@H]1CC[C@@H](CCn2cc(C3CCCCC3)nn2)O[C@@H]1CO ?
Pf Dd2 inh: -87*; Tcruzi prolif: 20

Results for C[C@H]1CCCCO[C@H](CN(C)Cc2ccc3c(c2)OCO3)[C@@H](C)CN([C@@H](C)CO)C(=O)c2cc(NC(=O)Nc3ccccc3)ccc2O1 ?
Pf Dd2 inh: -75; Tcruzi prolif: 81; C diff HTS: 11

How did CC=Cc1ccc2n(c1=O)C[C@H]1[C@H](CO)[C@@H](C(=O)NCc3ccccc3F)N(S(C)(=O)=O)[C@@H]21 (mixture of isomers) do in these assays?
Pf Dd2 inh: 7; Tcruzi prolif: 47; C diff HTS: -2

Results for CCNC(=O)C[C@@H]1CC[C@@H]2[C@H](COC[C@@H](O)CN2C(=O)Nc2ccc(C(F)(F)F)cc2)O1 ?
Pf Dd2 inh: 16; Tcruzi prolif: -16; C diff HTS: -94*!

How did O=C(C[C@H]1CC[C@@H]2[C@H](COC[C@H](O)CN2C(=O)Nc2ccc(Cl)c(Cl)c2)O1)NC1CCC1 do in these assays?
Tcruzi prolif: -43; C diff HTS: -99*!

Results for C[C@H]1CN([C@@H](C)CO)C(=O)c2cc(NS(=O)(=O)c3ccc(Cl)cc3)ccc2O[C@@H]1CN(C)Cc1ccc(Cl)c(Cl)c1 ?
Pf Dd2 inh: 3; Tcruzi prolif: 89; C diff HTS: 43

How did COc1ccc(S(=O)(=O)Nc2ccc3c(c2)CC(=O)N([C@@H](C)CO)C[C@H](C)[C@H](CN(C)S(=O)(=O)c2ccc(C)cc2)O3)cc1 do in these assays?
Pf Dd2 inh: -86*; Tcruzi prolif: -7; C diff HTS: 10

What do the screens show for `COCC#Cc1ccc2c(c1)O[C@@H](CN(C)S(=O)(=O)c1ccc(C)cc1)[C@@H](C)CN([C@@H](C)CO)S2(=O)=O`?
Pf Dd2 inh: -36; Tcruzi prolif: 76; C diff HTS: 4

What do the screens show for `C[C@@H]1CN([C@H](C)CO)C(=O)c2cc(N(C)C)ccc2O[C@@H](C)CCCCO[C@H]1CN(C)S(=O)(=O)c1ccc(Cl)cc1`?
Pf Dd2 inh: -84*; Tcruzi prolif: 57; C diff HTS: -4

How did O=C(O)C[C@@H]1C[C@H]2c3cc(NC(=O)NC4CCCCC4)ccc3O[C@H]2[C@@H](CO)O1 do in these assays?
Pf Dd2 inh: -4; Tcruzi prolif: -23; C diff HTS: 3

How did COc1ccccc1C#Cc1ccc([C@H]2[C@H](C#N)N(C(=O)C3CC3)[C@H]2CO)cc1 do in these assays?
Pf Dd2 inh: -37; Tcruzi prolif: 95; C diff HTS: 5

How did CCCNC(=O)C[C@@H]1CC[C@H]2[C@@H](COC[C@@H](O)CN2C(=O)Nc2ccc(Cl)c(Cl)c2)O1 do in these assays?
Pf Dd2 inh: -8; Tcruzi prolif: -17; C diff HTS: -103*!

How did C[C@@H]1CN([C@@H](C)CO)S(=O)(=O)c2ccc(-c3cccc(F)c3)cc2O[C@@H]1CN(C)C do in these assays?
Tcruzi prolif: -6; C diff HTS: -4

How did O=C(Nc1cccc(F)c1)N1CC(=O)N2[C@H](CO)[C@@H](c3ccc(-c4ccc(F)cc4)cc3)[C@H]2C1 do in these assays?
Pf Dd2 inh: -6; C diff HTS: -3

Results for C[C@H]1CCCCO[C@@H](CN(C)C(=O)Nc2ccc3c(c2)OCO3)[C@@H](C)CN([C@@H](C)CO)C(=O)c2cc(NC(=O)c3ccccc3)ccc2O1 ?
Pf Dd2 inh: -79; Tcruzi prolif: 75; C diff HTS: -5

Results for C[C@@H](O)C#Cc1cnc2c(c1)C(=O)N([C@@H](C)CO)C[C@H](C)[C@@H](CN(C)C(=O)c1ccccc1)O2 ?
Pf Dd2 inh: -18; Tcruzi prolif: 76; C diff HTS: 0

What do the screens show for `C[C@H](CO)N1C[C@H](C)[C@H](CN(C)Cc2ccc3c(c2)OCO3)Oc2ccc(NC(=O)C3CCCCC3)cc2CC1=O`?
Pf Dd2 inh: -19; Tcruzi prolif: 49; C diff HTS: 3

Results for C[C@H](CO)N1C[C@H](C)[C@H](CN(C)S(=O)(=O)CC(F)(F)F)OCc2ccccc2-c2c(n(C)c3ccccc23)C1=O ?
Pf Dd2 inh: 7; Tcruzi prolif: 85; C diff HTS: -4

What do the screens show for `C[C@H](CO)N1C[C@H](C)[C@H](CN(C)Cc2ccc(C(F)(F)F)cc2)Oc2c(NC(=O)Nc3ccc4c(c3)OCO4)cccc2C1=O`?
Pf Dd2 inh: -9; Tcruzi prolif: 87; C diff HTS: 5

Results for C[C@@H]1CCCCO[C@@H](CN(C)C)[C@@H](C)CN([C@@H](C)CO)C(=O)c2cc(NC(=O)Nc3cccc4ccccc34)ccc2O1 ?
Tcruzi prolif: 78; C diff HTS: 6

What do the screens show for `C[C@@H]1CN([C@@H](C)CO)C(=O)c2cccc(NS(=O)(=O)c3ccccc3)c2O[C@H]1CN(C)Cc1ccc(Oc2ccccc2)cc1`?
Pf Dd2 inh: -83*; Tcruzi prolif: 78; C diff HTS: -4

Results for COc1ccc(NC(=O)Nc2ccc3c(c2)C(=O)N([C@@H](C)CO)C[C@H](C)[C@@H](CN(C)CC2CC2)OCCCC[C@H](C)O3)cc1 ?
Pf Dd2 inh: -90*; Tcruzi prolif: 59

Results for N#C[C@@H]1[C@H](c2ccccc2C2=CCCCC2)[C@H](CO)N1S(=O)(=O)c1cccc(F)c1 ?
Pf Dd2 inh: -18; C diff HTS: 8

Results for COc1ccc(S(=O)(=O)Nc2ccc3c(c2)[C@H]2C[C@@H](CC(=O)NCC4CC4)O[C@H](CO)[C@H]2O3)cc1 ?
Pf Dd2 inh: -14; Tcruzi prolif: 21

How did N#C[C@@H]1[C@H](c2ccc(-c3cncnc3)cc2)[C@@H](CO)N1C(=O)Cc1ccccc1 do in these assays?
Pf Dd2 inh: 31; Tcruzi prolif: 88; C diff HTS: -10

How did C[C@H]1CCCCO[C@@H](CN(C)Cc2ccncc2)[C@@H](C)CN([C@@H](C)CO)C(=O)c2cc(NC(=O)Nc3cccc4ccccc34)ccc2O1 do in these assays?
Pf Dd2 inh: -15; Tcruzi prolif: 99*; C diff HTS: -11

How did COc1ccc2c3c([nH]c2c1)[C@@H](CO)N(Cc1cc(F)ccc1F)CC31CN(C(=O)CN(C)C)C1 do in these assays?
Pf Dd2 inh: -87*; C diff HTS: -11

Assay outcomes deposited in PubChem BioAssay by Broad Institute.
